Records with an inconclusive call do not appear. Activity calls are given as the source filed them. Rule for the calls: active = hit-call score of the fitted dose curve at least 0.9, where 1 is the maximum; inconclusive = response in the unintended direction; inactive = score below 0.9.
Test: Tanguay_ZF_120hpf_CFIN_legacy: (Legacy) Oregon State University Tanguay Lab 120 Hour Post-fertilization zebrafish Assay for Caudal Fin Malformation (AID 2283649)
How it was run: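 Dechorionated Tropical 5D wild-type embryos, one per well from 6 hpf, static exposure to 120 hpf at 28C in 0.64% DMSO. Caudal fin malformation scored by brightfield as present/absent; not scored in dead embryos.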
With `CC(C)(O)c1ccc(CNC(=O)c2cccnc2Oc2ccc(F)cc2)cc1` the outcome was “inactive”.
For `COC(=O)[C@H]1[C@H]2C[C@@H]3c4[nH]c5cc(OC)ccc5c4CCN3C[C@H]2C[C@@H](OC(=O)c2cc(OC)c(OC)c(OC)c2)[C@@H]1OC`, the outcome was “inactive”.
With `NC=O` the outcome was “inactive”.
For `OCC(CO)n1cnc(-c2ccc(F)cc2)c1-c1ccnc(Oc2ccccc2)n1`, the outcome was “inactive”.
For `NCCOCCOCCN`, the outcome was “inactive”.
In the case of `Cc1cc(SC2=C(O)C[C@@](CCc3ccc(N)cc3)(C(C)C)OC2=O)c(C(C)(C)C)cc1CO`, the outcome is reported as “inactive”.
For `C#CC(O)C(CC)CCCC` (centres undefined), the outcome was “inactive”.
In the case of `O=C(NS(=O)(=O)/C=C/c1cccs1)c1ccc(F)cc1Br`, the outcome is reported as “inactive”.
With `Nc1nc(Cl)nc2c1ncn2[C@H]1C[C@H](O)[C@@H](CO)O1` the outcome was “inactive”.
For `C/C=C/c1ccc(OC)cc1`, the outcome was “inactive”.
For `COc1ccc(OC(F)(F)F)cc1CN[C@H]1CCCN[C@H]1c1ccccc1`, the outcome was “inactive”.
With `CC(C)(C)c1ccccc1` the outcome was “inactive”.
With `S=c1[nH]c2ccccc2s1` the AC50 was 31.9 µM (active).
With `CC(C)c1cccc(C(C)C)c1NC(=O)NS(=O)(=O)c1cc(C(C)(C)O)co1` the outcome was “inactive”.
In the case of `COC(=O)CCCC(=O)OC`, the outcome is reported as “inactive”.
With `CC(=O)[C@@]1(O)CC[C@H]2[C@@H]3CCC4=CC(=O)CC[C@]4(C)[C@H]3CC[C@@]21C` the outcome was “inactive”.
In the case of `COC(=O)CCC(=O)OC`, the outcome is reported as “inactive”.
For `O=C1c2c(O)cccc2Cc2cccc(O)c21`, the outcome was “inactive”.
With `CSc1ccc(Oc2ccc(S(N)(=O)=O)cc2CN(C)C)cc1C` the outcome was “inactive”.
For `CCCCC(CC)CO` (centres undefined), the outcome was “inactive”.
With `CC(=O)O[C@]1(C(C)=O)CC[C@H]2[C@@H]3C=C(Cl)C4=CC(=O)[C@@H]5C[C@@H]5[C@]4(C)[C@H]3CC[C@@]21C` the outcome was “inactive”.

Test: Tanguay_ZF_120hpf_PIG_legacy: (Legacy) Oregon State University Tanguay Lab 120 Hour Post-fertilization zebrafish Assay for Pigmentation Malformation (AID 2283650)
How it was run: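 Dechorionated Tropical 5D wild-type embryos, one per well from 6 hpf, statically exposed at 28C in the dark until 120 hpf, 0.64% DMSO final. Pigmentation scored present/absent by brightfield microscopy; dead embryos not scored; fitted versus DMSO.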
For `CC(C)(O)c1ccc(CNC(=O)c2cccnc2Oc2ccc(F)cc2)cc1`, the outcome was “inactive”.
With `NC=O` the outcome was “inactive”.
With `CC(=O)O` the outcome was “inactive”.
In the case of `CC1=C(C)S(=O)(=O)CCS1(=O)=O`, the outcome is reported as “inactive”.
For `OCC(CO)n1cnc(-c2ccc(F)cc2)c1-c1ccnc(Oc2ccccc2)n1`, the outcome was “inactive”.
In the case of `C#CC(O)C(CC)CCCC` (centres undefined), the outcome is reported as “inactive”.
For `O=C(NS(=O)(=O)/C=C/c1cccs1)c1ccc(F)cc1Br`, the outcome was “inactive”.
In the case of `C/C=C/c1ccc(OC)cc1`, the outcome is reported as “inactive”.
With `C=CCc1ccc(OC)c(OC)c1` the outcome was “inactive”.
In the case of `COc1ccc(OC(F)(F)F)cc1CN[C@H]1CCCN[C@H]1c1ccccc1`, the outcome is reported as “inactive”.
With `S=c1[nH]c2ccccc2s1` the AC50 was 39.6 µM (active).
In the case of `CC(C)c1cccc(C(C)C)c1NC(=O)NS(=O)(=O)c1cc(C(C)(C)O)co1`, the outcome is reported as “inactive”.
For `CC1(C)C(=O)NC(=O)N1CO`, the outcome was “inactive”.
With `CCCCCCC(C=O)=Cc1ccccc1` the outcome was “inactive”.
In the case of `COC(=O)CCC(=O)OC`, the outcome is reported as “inactive”.
In the case of `O=C1c2c(O)cccc2Cc2cccc(O)c21`, the outcome is reported as “inactive”.
With `Oc1ccc(O)cc1` the outcome was “inactive”.
With `CC(N)=O` the outcome was “inactive”.
With `CC(=O)O[C@]1(C(C)=O)CC[C@H]2[C@@H]3C=C(Cl)C4=CC(=O)[C@@H]5C[C@@H]5[C@]4(C)[C@H]3CC[C@@]21C` the outcome was “inactive”.

Test: Tanguay_ZF_120hpf_CIRC_legacy: (Legacy) Oregon State University Tanguay Lab 120 Hour Post-fertilization zebrafish Assay for Circulatory Malformation (AID 2283651)
How it was run: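 Tropical 5D wild-type embryos, dechorionated with pronase at 4 hpf, were placed singly in wells at 6 hpf and exposed statically at 28C to 120 hpf (0.64% DMSO final). Circulatory malformation was scored present/absent by brightfield microscopy.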
In the case of `Cc1cn([C@H]2C=C[C@@H](CO)O2)c(=O)[nH]c1=O`, the outcome is reported as “inactive”.
With `COC(=O)[C@H]1[C@H]2C[C@@H]3c4[nH]c5cc(OC)ccc5c4CCN3C[C@H]2C[C@@H](OC(=O)c2cc(OC)c(OC)c(OC)c2)[C@@H]1OC` the outcome was “inactive”.
In the case of `CC(=O)O`, the outcome is reported as “inactive”.
For `CC1=C(C)S(=O)(=O)CCS1(=O)=O`, the outcome was “inactive”.
With `OCC(CO)n1cnc(-c2ccc(F)cc2)c1-c1ccnc(Oc2ccccc2)n1` the outcome was “inactive”.
With `NCCOCCOCCN` the outcome was “inactive”.
For `Cc1cc(SC2=C(O)C[C@@](CCc3ccc(N)cc3)(C(C)C)OC2=O)c(C(C)(C)C)cc1CO`, the outcome was “inactive”.
For `C#CC(O)C(CC)CCCC` (centres undefined), the outcome was “inactive”.
With `O=C(O)c1cccnc1` the outcome was “inactive”.
For `Nc1nc(Cl)nc2c1ncn2[C@H]1C[C@H](O)[C@@H](CO)O1`, the outcome was “inactive”.
In the case of `C=CCc1ccc(OC)c(OC)c1`, the outcome is reported as “inactive”.
For `COc1ccc(OC(F)(F)F)cc1CN[C@H]1CCCN[C@H]1c1ccccc1`, the outcome was “inactive”.
With `CC(C)(C)c1ccccc1` the outcome was “inactive”.
For `CC(C)c1cccc(C(C)C)c1NC(=O)NS(=O)(=O)c1cc(C(C)(C)O)co1`, the outcome was “inactive”.
With `CC1(C)C(=O)NC(=O)N1CO` the outcome was “inactive”.
For `CC(=O)[C@@]1(O)CC[C@H]2[C@@H]3CCC4=CC(=O)CC[C@]4(C)[C@H]3CC[C@@]21C`, the outcome was “inactive”.
For `CCCCCCC(C=O)=Cc1ccccc1`, the outcome was “inactive”.
In the case of `COC(=O)CCC(=O)OC`, the outcome is reported as “inactive”.
In the case of `O=C1c2c(O)cccc2Cc2cccc(O)c21`, the outcome is reported as “inactive”.
In the case of `CC(N)=O`, the outcome is reported as “inactive”.
For `CSc1ccc(Oc2ccc(S(N)(=O)=O)cc2CN(C)C)cc1C`, the outcome was “inactive”.
In the case of `CCCCC(CC)CO` (centres undefined), the outcome is reported as “inactive”.
In the case of `CC(=O)O[C@]1(C(C)=O)CC[C@H]2[C@@H]3C=C(Cl)C4=CC(=O)[C@@H]5C[C@@H]5[C@]4(C)[C@H]3CC[C@@]21C`, the outcome is reported as “inactive”.

Test: Tanguay_ZF_120hpf_SWIM_legacy: (Legacy) Oregon State University Tanguay Lab 120 Hour Post-fertilization zebrafish Assay for Swim Bladder Malformation (AID 2283654);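 note: swim bladder malformation in each larva scored yes or no under brightfield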
How it was run: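 Dechorionated wild-type Tropical 5D zebrafish embryos, one per well from 6 hpf, were statically exposed at 28C until 120 hpf in 0.64% DMSO. Swim bladder malformation scored as present/absent by brightfield microscopy; not scored in dead larvae.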
With `Cc1cn([C@H]2C=C[C@@H](CO)O2)c(=O)[nH]c1=O` the outcome was “inactive”.
For `NC=O`, the outcome was “inactive”.
With `CC(=O)O` the outcome was “inactive”.
With `CC1=C(C)S(=O)(=O)CCS1(=O)=O` the outcome was “inactive”.
For `OCC(CO)n1cnc(-c2ccc(F)cc2)c1-c1ccnc(Oc2ccccc2)n1`, the outcome was “inactive”.
For `NCCOCCOCCN`, the outcome was “inactive”.
For `Cc1cc(SC2=C(O)C[C@@](CCc3ccc(N)cc3)(C(C)C)OC2=O)c(C(C)(C)C)cc1CO`, the outcome was “inactive”.
In the case of `C#CC(O)C(CC)CCCC` (centres undefined), the outcome is reported as “inactive”.
In the case of `O=C(O)c1cccnc1`, the outcome is reported as “inactive”.
In the case of `O=C(NS(=O)(=O)/C=C/c1cccs1)c1ccc(F)cc1Br`, the outcome is reported as “inactive”.
For `Nc1nc(Cl)nc2c1ncn2[C@H]1C[C@H](O)[C@@H](CO)O1`, the outcome was “inactive”.
In the case of `C/C=C/c1ccc(OC)cc1`, the outcome is reported as “inactive”.
In the case of `C=CCc1ccc(OC)c(OC)c1`, the outcome is reported as “inactive”.
In the case of `COc1ccc(OC(F)(F)F)cc1CN[C@H]1CCCN[C@H]1c1ccccc1`, the outcome is reported as “inactive”.
For `CC(C)(C)c1ccccc1`, the outcome was “inactive”.
In the case of `S=c1[nH]c2ccccc2s1`, the outcome is reported as “inactive”.
In the case of `CC1(C)C(=O)NC(=O)N1CO`, the outcome is reported as “inactive”.
For `COC(=O)CCCC(=O)OC`, the outcome was “inactive”.
In the case of `CC(=O)[C@@]1(O)CC[C@H]2[C@@H]3CCC4=CC(=O)CC[C@]4(C)[C@H]3CC[C@@]21C`, the outcome is reported as “inactive”.
With `CCCCCCC(C=O)=Cc1ccccc1` the outcome was “inactive”.
In the case of `COC(=O)CCC(=O)OC`, the outcome is reported as “inactive”.
With `O=C1c2c(O)cccc2Cc2cccc(O)c21` the outcome was “inactive”.
For `CC(N)=O`, the outcome was “inactive”.
With `CSc1ccc(Oc2ccc(S(N)(=O)=O)cc2CN(C)C)cc1C` the outcome was “inactive”.
With `CCCCC(CC)CO` (centres undefined) the outcome was “inactive”.
With `CC(=O)O[C@]1(C(C)=O)CC[C@H]2[C@@H]3C=C(Cl)C4=CC(=O)[C@@H]5C[C@@H]5[C@]4(C)[C@H]3CC[C@@]21C` the outcome was “inactive”.

Reference: PubChem BioAssay (EPA / NIEHS)
